PubChem BioAssay (EPA / NIEHS)
The source made the active and inactive calls. Rule for the calls: active = hit-call score of the fitted dose curve at least 0.9, where 1 is the maximum; inactive = score below 0.9.

Key:
Conditions in all cases: mRNA level, 48 h; actives raise or lower the signal
[1] = read-out: Insulin Like Growth Factor 1 (IGF1), IGF1 (gene 3479); assay: LTEA_HepaRG_IGF1: Life Technologies and Expression Analysis (LTEA) Assay for Insulin Like Growth Factor 1 (IGF1) using HepaRG (AID 2283506)
Outline: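 Endpoint: IGF1 mRNA change by qRT-PCR, housekeeping-normalized, fitted bidirectionally relative to 0.5% DMSO vehicle. Human HepaRG cells were treated 48 h in serum-free induction medium, eight half-log concentrations topping at 100 uM.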

[2] = read-out: Intercellular Adhesion Molecule 1 (ICAM1), ICAM1 (gene 3383); assay: LTEA_HepaRG_ICAM1: Life Technologies and Expression Analysis (LTEA) Assay for Intercellular Adhesion Molecule 1 (ICAM1) using HepaRG (AID 2283507)
Outline: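 Gain or loss of transcript in HepaRG hepatic cells is quantified by qRT-PCR after 48 h chemical exposure (up to 100 uM, half-log steps), with DMSO as baseline.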

[3] = read-out: Insulin-like growth factor-binding protein 1 (IGFBP1), IGFBP1 (gene 3484); assay: LTEA_HepaRG_IGFBP1: Life Technologies and Expression Analysis (LTEA) Assay for Insulin-like growth factor-binding protein 1 (IGFBP1) using HepaRG (AID 2283508)
Outline: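 mRNA induction or loss was quantified by qRT-PCR after 48 h chemical exposure of human HepaRG cells, with 0.5% DMSO as vehicle and baseline. Concentration-response over eight points up to 100 uM.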

[4] = read-out: Interleukin 6 (IL6), IL6 (gene 3569); assay: LTEA_HepaRG_IL6: Life Technologies and Expression Analysis (LTEA) Assay for Interleukin 6 (IL6) using HepaRG (AID 2283509)
Outline: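 Transcript levels, normalized to three housekeeping genes, were quantified by qRT-PCR after 48 h chemical treatment of HepaRG cells. Eight-point half-log series from 100 uM in 0.5% DMSO, duplicates. Fitted both directions against DMSO baseline.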

[5] = read-out: Interleukin 6 Receptor (IL6R), IL6R (gene 3570); assay: LTEA_HepaRG_IL6R: Life Technologies and Expression Analysis (LTEA) Assay for Interleukin 6 Receptor (IL6R) using HepaRG (AID 2283510)
Outline: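 In this HepaRG screen, test chemicals act on cells for 48 h at up to 100 uM (eight half-log points, duplicate wells). IL6R expression is quantified by qRT-PCR after normalization to ACTB, GAPDH and POLR2A, with DMSO as baseline.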

[6] = read-out: Potassium channel subfamily K member 1 (KCNK1), KCNK1 (gene 3775); assay: LTEA_HepaRG_KCNK1: Life Technologies and Expression Analysis (LTEA) Assay for Potassium channel subfamily K member 1 (KCNK1) using HepaRG (AID 2283511)
Outline: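 KCNK1 transcript measured by TaqMan qRT-PCR against three housekeeping genes, after HepaRG cells were treated 48 h with eight half-log concentrations (top 100 uM, 0.5% DMSO). Curves fitted bidirectionally relative to vehicle.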

[7] = read-out: Keratin 19 (KRT19), KRT19 (gene 3880); assay: LTEA_HepaRG_KRT19: Life Technologies and Expression Analysis (LTEA) Assay for Keratin 19 (KRT19) using HepaRG (AID 2283512)
Outline: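 Gene-expression endpoint in the human liver line HepaRG after 48 h exposure to up to 100 uM test chemical with 0.5% DMSO vehicle; KRT19 mRNA by qRT-PCR, analyzed bidirectionally versus DMSO.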

[8] = read-out: Lipase C (LIPC), LIPC (gene 3990); assay: LTEA_HepaRG_LIPC: Life Technologies and Expression Analysis (LTEA) Assay for Lipase C (LIPC) using HepaRG (AID 2283514)
Outline: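 LIPC expression was quantified by qRT-PCR against three housekeeping genes (ACTB, GAPDH, POLR2A). Differentiated human HepaRG cells received eight half-log doses (top 100 uM, 0.5% DMSO) in duplicate for 48 h; fitting bidirectional relative to DMSO.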

[9] = read-out: Lipoprotein lipase (LPL), LPL (gene 4023); assay: LTEA_HepaRG_LPL: Life Technologies and Expression Analysis (LTEA) Assay for Lipoprotein lipase (LPL) using HepaRG (AID 2283515)
Outline: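 LPL transcript levels quantified by TaqMan qRT-PCR against three housekeeping genes after 48 h chemical treatment of HepaRG cells. Eight-point half-log series from 100 uM in 0.5% DMSO, tested in duplicate; bidirectional fitting versus vehicle.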

[10] = read-out: MicroRNA 122 (MIR122), gene 406906; assay: LTEA_HepaRG_MIR122: Life Technologies and Expression Analysis (LTEA) Assay for MicroRNA 122 (MIR122) using HepaRG (AID 2283516); note: the transcript read is the microRNA miR-122
Outline: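 Changes in transcript abundance, up or down relative to 0.5% DMSO vehicle, were scored after 48 h chemical treatment of HepaRG cells (maximum 100 uM). Quantification used TaqMan qRT-PCR normalized to housekeeping genes.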

[11] = read-out: matrix metalloproteinase-10 (MMP10), MMP10 (gene 4319); assay: LTEA_HepaRG_MMP10: Life Technologies and Expression Analysis (LTEA) Assay for matrix metalloproteinase-10 (MMP10) using HepaRG (AID 2283517)
Outline: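 Expression measured by TaqMan qRT-PCR with ACTB/GAPDH/POLR2A normalisation after 48 h chemical exposure of HepaRG cells. Eight half-log concentrations, top 100 uM, 0.5% DMSO vehicle, duplicates; gain or loss fitted against vehicle.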

[12] = read-out: MYC, MYC (gene 4609); assay: LTEA_HepaRG_MYC: Life Technologies and Expression Analysis (LTEA) Assay for MYC using HepaRG (AID 2283518)
Outline: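 Cells are thawed, plated and cultured 48 h, then treated for 48 h with test chemicals (eight half-log concentrations from 100 uM, 0.5% DMSO vehicle). RNA is isolated and MYC expression quantified by qRT-PCR against three housekeeping genes.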

[13] = read-out: matrix metalloproteinase-3 (MMP3), MMP3 (gene 4314); assay: LTEA_HepaRG_MMP3: Life Technologies and Expression Analysis (LTEA) Assay for matrix metalloproteinase-3 (MMP3) using HepaRG (AID 2283519)
Outline: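 Fluidigm-based TaqMan qRT-PCR, normalized to ACTB, GAPDH and POLR2A and fitted bidirectionally versus 0.5% DMSO, measured transcript levels. Treatment: duplicate 48 h exposures of HepaRG cells, ~100,000/well, to eight half-log concentrations topping at 100 uM.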

[14] = read-out: Paternally Expressed 10 (PEG10), PEG10 (gene 23089); assay: LTEA_HepaRG_PEG10: Life Technologies and Expression Analysis (LTEA) Assay for Paternally Expressed 10 (PEG10) using HepaRG (AID 2283520)
Outline: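 After 48 h exposure of differentiated HepaRG cells (0.5% DMSO vehicle, eight concentrations up to 100 uM, duplicates), PEG10 mRNA was measured by TaqMan qRT-PCR. Values were normalised to endogenous control genes and analysed bidirectionally against vehicle.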

[15] = read-out: Protein phosphatase 2A (PPP2R4), PTPA (gene 5524); assay: LTEA_HepaRG_PPP2R4: Life Technologies and Expression Analysis (LTEA) Assay for Protein phosphatase 2A (PPP2R4) using HepaRG (AID 2283522)
Outline: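 Using HepaRG cultures maintained in 0.5% DMSO, chemicals are tested 48 h at up to 100 uM in duplicate. Induction or suppression of PPP2R4 mRNA, measured by qRT-PCR, is fitted bidirectionally against the vehicle baseline.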

[16] = read-out: Phosphatase and tensin (PTEN), PTEN (gene 5728); assay: LTEA_HepaRG_PTEN: Life Technologies and Expression Analysis (LTEA) Assay for Phosphatase and tensin (PTEN) using HepaRG (AID 2283523)
Outline: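 Read-out: TaqMan qRT-PCR of PTEN transcript, normalized to three housekeeping genes, fitted in both directions against 0.5% DMSO. Differentiated human HepaRG cultures received chemicals for 48 h, eight-point half-log series topping at 100 uM.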

[17] = read-out: solute carrier (SLC22A1), SLC22A1 (gene 6580); assay: LTEA_HepaRG_SLC22A1: Life Technologies and Expression Analysis (LTEA) Assay for solute carrier (SLC22A1) using HepaRG (AID 2283524)
Outline: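 Transcript level of SLC22A1 quantified by qRT-PCR (normalized to three housekeeping genes) after 48 h chemical exposure of HepaRG cells, eight concentrations up to 100 µM, half-log steps, 0.5% DMSO vehicle. Gain or loss relative to DMSO fitted bidirectionally.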

[18] = read-out: Pyruvate Dehydrogenase Kinase 4 (PDK4), PDK4 (gene 5166); assay: LTEA_HepaRG_PDK4: Life Technologies and Expression Analysis (LTEA) Assay for Pyruvate Dehydrogenase Kinase 4 (PDK4) using HepaRG (AID 2283525)
Outline: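 Readout is qRT-PCR of PDK4 transcript, normalized to three housekeeping genes, with bidirectional fitting against 0.5% DMSO vehicle. Differentiated HepaRG cells were treated 48 h in serum-free induction medium, duplicate wells, eight-point half-log series topping at 100 uM.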

[19] = read-out: JUN Transcription Factor, JUN (gene 3725); assay: LTEA_HepaRG_JUN: Life Technologies and Expression Analysis (LTEA) Assay for JUN Transcription Factor using HepaRG (AID 2283513)
Outline: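 Gene-expression endpoint: JUN mRNA (qRT-PCR, normalized to three reference genes) in HepaRG cultures treated 48 h with chemicals, duplicate wells, 100 uM maximum with half-log dilutions; bidirectional fitting relative to 0.5% DMSO.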

[20] = read-out: Nuclear factor NF-kappa-B p105 subunit (Homo sapiens) (UniProt P19838); assay: LTEA_HepaRG_NFKB1: Life Technologies and Expression Analysis (LTEA) Assay for Nuclear Factor Kappa B Subunit 1 (NFKB1) using HepaRG (AID 2283521);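 note: differentiated human HepaRG liver cells in serum-free induction medium; TaqMan qRT-PCR transcript normalised to ACTB GAPDH and POLR2A housekeeping genes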
Outline: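 Human HepaRG cells receive eight half-log concentrations, highest 100 uM, for 48 h. NFKB1 expression is then quantified by qRT-PCR and analysed for up- or down-regulation relative to 0.5% DMSO vehicle.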

Measured: outcome

Sequence of Nuclear factor NF-kappa-B p105 subunit (Homo sapiens) (P19838 whole entry, looked up): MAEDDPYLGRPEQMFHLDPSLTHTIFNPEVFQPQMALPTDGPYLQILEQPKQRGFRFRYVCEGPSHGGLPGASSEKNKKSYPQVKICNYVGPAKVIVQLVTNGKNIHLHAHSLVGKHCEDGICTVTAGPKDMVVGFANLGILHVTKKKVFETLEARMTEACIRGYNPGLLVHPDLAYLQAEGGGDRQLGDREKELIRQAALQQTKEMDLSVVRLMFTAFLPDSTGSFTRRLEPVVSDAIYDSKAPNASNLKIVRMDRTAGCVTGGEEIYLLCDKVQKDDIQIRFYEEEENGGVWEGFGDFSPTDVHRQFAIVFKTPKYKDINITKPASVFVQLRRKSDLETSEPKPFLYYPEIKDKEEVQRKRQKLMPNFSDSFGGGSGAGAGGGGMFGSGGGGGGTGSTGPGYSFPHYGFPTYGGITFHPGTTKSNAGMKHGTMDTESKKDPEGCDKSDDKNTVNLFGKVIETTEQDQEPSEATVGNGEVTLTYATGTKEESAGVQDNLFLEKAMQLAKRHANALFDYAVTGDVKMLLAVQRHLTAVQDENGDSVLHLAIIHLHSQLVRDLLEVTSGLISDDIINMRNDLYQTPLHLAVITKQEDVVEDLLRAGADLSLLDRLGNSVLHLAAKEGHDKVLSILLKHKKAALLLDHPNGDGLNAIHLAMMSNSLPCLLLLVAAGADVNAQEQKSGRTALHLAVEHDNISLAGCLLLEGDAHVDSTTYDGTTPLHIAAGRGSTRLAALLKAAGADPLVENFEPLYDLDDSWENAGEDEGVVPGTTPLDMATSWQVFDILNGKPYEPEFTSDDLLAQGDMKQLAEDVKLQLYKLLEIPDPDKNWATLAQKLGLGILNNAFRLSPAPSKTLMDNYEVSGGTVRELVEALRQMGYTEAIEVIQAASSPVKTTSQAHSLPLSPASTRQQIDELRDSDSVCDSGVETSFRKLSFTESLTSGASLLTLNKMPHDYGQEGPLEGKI

Cc1ccc([N+](=O)[O-])cc1N
inactive: [1] | [2] | [3] | [4] | [5] | [6] | [7] | [8] | [9] | [10] | [11] | [12] | [13] | [14] | [15] | [16] | [17] | [18]

C1CNCCN1
inactive: [1] | [2] | [3] | [4] | [5] | [6] | [7] | [19] | [8] | [9] | [10] | [11] | [12] | [13] | [14] | [20] | [15] | [16] | [17] | [18]

Nc1ccc(C(=O)O)cc1
inactive: [1] | [2] | [3] | [4] | [5] | [6] | [7] | [19] | [8] | [9] | [10] | [11] | [12] | [13] | [14] | [20] | [15] | [16] | [17] | [18]
